Laboratory results published in the supplement of paper PMC9948646.
Values without a mark were called inactive.

system: gramicidin D channels in DC22:1PC lipid vesicles (bilayer-modifying potency); experiment: initial Tl+ fluorescence quench rate relative to no-drug control (NormRate, gramicidin monomer-dimer shift) (ratio (fold of control)); higher = stronger bilayer-modifying effect (equilibrium shifted toward conducting dimers), active = 1.5 or more; details: 10 µM; lipid concentration 50 µM; temperature: 25 °C
Protocol: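 Stopped-flow fluorescence quench assay: ANTS-loaded DC22:1PC large unilamellar vesicles doped with gramicidin D (1:2000), 50 µM lipid, equilibrated 10 min with 10 µM drug (0.1% DMSO), mixed with Tl+ quench buffer at 25°C. Initial quench rate (Tl+ influx) was fitted with a modified stretched exponential and normalised to the no-drug control rate (NormRate); duplicates from two independent LUV preparations (triplicates for 7 drugs).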

| Structure (SMILES) | initial Tl+ fluorescence quench rate |
| --- | --- |
| CC(C)=CCC/C(C)=C\CNCCN[C@H]1[C@@H]2C[C@H]3C[C@@H](C2)C[C@@H]1C3 | 1.66 (active) |
| NCC(=O)N1CCn2c(nc(-c3ccccc3)c2Nc2ccc3c(c2)OCO3)C1 | 1.36 |
| CCn1cnc2c(Nc3cc(F)cc(F)c3)nc(C#N)nc21 | 1.21 |
| Clc1ccc(CCNc2cc(-c3ccccc3)nc3ncnn23)cc1 | 1.3 |
| CN1CCN(S(=O)(=O)c2ccc(-c3ccc4c(Nc5ncc(Cl)cn5)ccnc4c3)cc2)CC1 | 2.76 (active) |
| c1csc(-c2cnc3sc(NCC4CCOCC4)nn23)c1 | 1.71 (active) |
| [H]/N=C(/N)Nc1ccc(-c2ccc(-c3ccc(N=C(N)N)c(Cl)c3)o2)cc1Cl | 1.59 (active) |
| CN(C)CCNC(=O)N1CCCN(c2ncnc3cc(-c4ccccc4)sc23)CC1 | 1.11 |
| Cc1cnc(N2CCN[C@@H](Cc3ccccc3)C2)nc1Oc1ccc(-n2ccnc2)cc1 | 1.72 (active) |
| O=C(C1CCN(c2nnc(-n3cccc3)s2)CC1)N1CCC(Cc2ccccc2)CC1 | 1.24 |
| C[C@H](C(=O)Nc1ccc2oc(-c3ccncc3)nc2c1)c1ccccc1 | 1.09 |
| CC(C)(C(=O)Nc1ccc(F)cc1)n1cc(-c2ccccc2F)cn1 | 1.42 |
| COc1ccc(C2=NCCN2)cc1-c1cn(-c2cccc(C3=NCCN3)c2)nn1 | 1.2 |
| CCc1ccccc1-n1c(C)cn2c3c(=O)n([C@@H](C(=O)OC)C(C)C)c(=O)n(C)c3nc12 | 1.2 |
| CCc1c(C)nc(-n2nc(C)cc2NC(=O)c2ccccc2SC)[nH]c1=O | 1.2 |
| O=C(c1ccc(NCCO)cc1)[C@H]1C[C@H]1c1ccc(Cl)cc1 | 3.55 (active) |
| [H]/N=C(\N)c1ccc(-n2cc(-c3cc(/C(N)=N/[H])ccc3OC)nn2)cc1 | 1.05 |
| O=[N+]([O-])c1cn2c(n1)OC[C@@H](OCc1ccc(OC(F)(F)F)cc1)C2 | 1.38 |
| Cc1cccnc1NC(=O)c1cccc(OCc2c(C)noc2C)c1 | 1.07 |
| c1ccc(Oc2ccc(-c3cc(CN4CCOCC4)[nH]n3)cc2)cc1 | 1.7 (active) |

| Structure (SMILES) | initial Tl+ fluorescence quench rate |
| --- | --- |
| O=C(C1CCCCC1)N1CC(=O)N2CCc3ccccc3[C@@H]2C1 | 1.04 |
| Cc1ccc(Oc2ccc(NC(=O)CNc3ccccc3N3CCCC3=O)cc2)cc1 | 4.66 (active) |
| C[C@H]1CCCN(C(=O)[C@H](C)Nc2cc(Cl)ccc2N2CCOCC2)C1 | 1.23 |
| C[C@H]1COc2c(N3CCN(C)CC3)c(F)cc3c(=O)c(C(=O)O)cn1c23 | 1.04 |
| Cc1ccc2oc(-c3cc(NC(=O)Cc4ccccc4)ccc3Cl)nc2c1 | 1.18 |
| Nc1nccc2ccc(Oc3ccncc3)cc12 | 1.1 |
| O=C(NC1=NCCS1)c1sc2cc(F)ccc2c1Cl | 1.06 |
| CN(C)c1cc(NC(=O)Nc2ccccc2)c2ccccc2n1 | 1.74 (active) |
| CCCNC(=O)N1CCC2(CC1)CC(=O)c1cc(C)ccc1O2 | 1.15 |
| C[C@]1(O)C[C@@H](c2nc(-c3ccc4ccc(-c5ccccc5)nc4c3)c3c(N)nccn32)C1 | 1.59 (active) |
| CN1CCC(c2cc(-c3ccncc3)c(-c3ccc(F)cc3)[nH]2)CC1 | 1.03 |
| COc1cccn2c(C(=O)N3CCCCC3)c(C(F)(F)F)nc12 | 1.08 |
| O=C(Nc1ccccc1-c1nc2c(C(=O)O)cccc2o1)c1ccccc1 | 1.34 |
| c1ccc(Oc2ccc(-c3cc(N4CCNCC4)[nH]n3)cc2)cc1 | 1.44 |
| CC1(C)Cc2c(c(N3CCOCC3)nc3snc(Br)c23)CO1 | 1.26 |
| CC(C)(C)CN1C(=O)C(c2ccccc2)(c2ccccc2)N=C1N | 2.96 (active) |
| COc1ccc(-c2nn(C(C)C)c3ncnc(N)c23)cc1OC | 1.01 |
| CNCC[C@H](Oc1ccc(C(F)(F)F)cc1)c1ccccc1 | 1.41 |
| COc1cc(OC)cc(C(=O)NC[C@@H]2Cc3cc(Cl)cc(-c4ccncc4)c3O2)c1 | 2.47 (active) |
| CNC(=O)CNc1nc(-c2ccccn2)nc2scc(-c3ccccc3)c12 | 5.21 (active) |
